The list shows a part of the results. Results filed as inconclusive are left out. Calls of active or inactive are those of the source. The call rests on the fitted dose curve; in most records, active means well fitted inhibition curve with a large enough effect; inconclusive means small, poorly fitted or top-dose-only effect; inactive means flat fitted curve, though single readings scatter.
Test: qHTS Assay for Inhibitors of Fructose-1,6-bisphosphate Aldolase from Giardia Lamblia: Coupling assay counterscreen confirmation (AID 2795); further: nearly all actives have a fitted effect of over 55% in size
Details: GAPDH coupling enzyme counterscreen, biochemical; series mostly up to 57.5 µM
Source text: NIH Chemical Genomics Center [NCGC]
NIH Molecular Libraries Probe Production centers Network [MLPCN]
Assay Provider: Osnat Herzberg, University of Maryland
The objective of this project is to obtain compounds that inhibit Giardia lamblia growth. G. lamblia is a human pathogen which afflicts impoverished nations; it is the most common cause of outbreaks of diarrhea in the United States. During the course of our study of potential drug targets in Giardia, we have identified the Class II (Zn2+ functions in electrophilic catalysis) fructose-1,6-bisphosphate aldolase (FBPA) as an excellent candidate for drug targeting. FBPA is a key glycolytic pathway enzyme, essential for G. lamblia survival. The human FBPA belongs to the Class I aldolases, which have a different substrate binding site structure and a radically different catalytic mechanism (employing a lysine-Schiff base intermediate). Therefore, affinity-based or mechanism-based inhibitors of the Giardia FBPA are expected not to interfere with the catalytic function of the human FBPA.
A glyceraldehyde-3-phosphate dehydrogenase/triose phosphate isomerase/NAD/arsenate coupled assay was adapted to the 1536-well HTP format for use in the primary screen. This was done by coupling it to a diaphorase/resazurin/resorufin reaction that can be monitored by fluorescence (excitation, 544 nm; emission, 590 nm). Compounds identified in this screen will be further evaluated by coupling the glycerol-3-phosphate/triose phosphate isomerase/NADH assay to a phenazine methosulfate/tetranitroblue tetrazolium color reaction. False positives due to the dehydrogenases and diaphorase inhibition will be eliminated, and selectivity assay will triage inhibitors of mammalian triose phosphate isomerase and the Class I FBPA. G. lamblia FBPA inhibitors identified by the in vitro analyses will be examined for growth inhibition of Giardia trophozoites, and for cytotoxicity in human cells.
This assay specifically addresses whether activity observed in the primary screen (AID 2451) is related to inhibition of the coupling assay used, as opposed to inhibition of aldolase. Actives in this assay are considered inconclusive for activity against aldolase. Hits from the primary screen was run in this assay to confirm their inactivity against the coupling assay.
Step,Parameter,Value,Description
1,Coupling enzyme reagent,2 uL,glyceraldehyde-3-phosphate
2,Compound,23 nL,3.68 nM-57.5 uM final concentration
3,Time,10 min,RT Incubation
4,Substrate/detection Reagent,2 uL,Substrate + enzyme coupling system + AmpLite Red kit
5,Time,20 min,RT Incubation
6,Detector,525 nm/598 nm (Fluorescence),ViewLux Fluorescence Read (Read 1)
1,Medium-binding black solid-bottom Kalypsys plates. FRD or Kalypsys dispenser.
2,Compound Library (10 mM ,1:5 dilution). Pin-transferred for a [final] range of 3.68 nM-57.5 uM.
4,FRD or Kalypsys dispenser, 2 uL of reaction mixture. Bottle kept at 4C and covered in foil to protect from light.
6,ViewLux Protocol 1194; Excitation filter wheel A (525/20 Pol; BODIPY TMR FP), Emission filter wheel B (598/25 S; BODIPY TMR FP S).
Keywords: Fructose-bisphosphate aldolase, FBPA , Giardia lamblia , Giardia, HTS, Inhibitors

Row | Compound | outcome
1 | Cc1nc(N2CCOCC2)sc1C(=O)NN | inactive
2 | Cc1cccc(-c2nnc(SCC(=O)O)n2Cc2ccccc2)c1 | inactive
3 | Cc1cc(C)n(-c2ccc(Cl)c(C(=O)O)n2)n1 | inactive
4 | CN1C(=O)/C(=C\c2ccc(-c3ccccc3)o2)SC1=S | inactive
5 | O=C(CN1C(=O)COc2ccccc21)Nc1ccc(F)cc1 | inactive
6 | Cc1cc(C)c2c(=O)[nH]c(SCC(=O)Nc3ccc(Br)cc3)nc2n1 | inactive
7 | O=C(Nc1nnc(-c2ccco2)o1)c1ccc(S(=O)(=O)N2CCOCC2)cc1 | inactive
8 | O=C(CSc1cccc[n+]1[O-])c1ccc(-c2ccccc2)cc1 | inactive
9 | Oc1ccc2ccccc2c1N=Nc1nccs1 | inactive
10 | Clc1cccc(CN2COc3c(cc(Cl)c4cccnc34)C2)c1 | inactive
11 | Cc1csc(NC(=O)CN2CCCCCC2)n1 | inactive
12 | CC(C)(c1ccccc1)c1ccc(OCCN2CCCC2)cc1 | inactive
13 | COc1ccc(N=Nc2c(-c3ccc(OC)cc3)[nH]oc2=O)cc1 | inactive
14 | Cn1c(=O)[nH]c(=O)c2c1[nH]c(=S)n2Cc1ccccc1 | inactive
15 | Cc1cccc(C)c1OCCN1CCOCC1 | inactive
16 | Cc1ccc(C(=O)Nc2nnc(C3=COCCO3)o2)cc1C | inactive
17 | O=C(N/N=C/c1ccccn1)c1cccnc1 | inactive
18 | Cc1cnc(NC(=O)c2ccccn2)s1 | inactive
19 | O=C(CN1CCN(Cc2ccccc2)CC1)Nc1ccc(F)c(F)c1 | inactive
20 | CSc1n[nH]c(=S)n1N | inactive

Row | Compound | outcome
21 | Oc1[nH]c2ccc(Br)cc2c1N=Nc1nn[nH]n1 | inactive
22 | CC(=O)NC1CCN(CC(=O)Nc2nccs2)CC1 | inactive
23 | COc1cc(CN2CCN(Cc3ccc(C)cc3)CC2)c([N+](=O)[O-])cc1OC | inactive
24 | Cn1nnc(NC(=S)NC(=O)c2ccccc2)n1 | inactive
25 | COc1ccc(OC)c(Nc2nc(-c3ccc(O)c(O)c3)cs2)c1 | inactive
26 | O=[N+]([O-])c1cc([N+](=O)[O-])c2cccnc2c1O | inactive
27 | CN(C)CCOc1ccc(Cl)cc1C(C)(C)C | inactive
28 | O=C1CCCN1CCCNC(=S)Nc1ccc(F)c(Cl)c1 | inactive
29 | CCS(=O)(=O)c1cc([N+](=O)[O-])c(Sc2ccccc2N)s1 | inactive
30 | COc1ccccc1CN1CCN(Cc2cc(OC)c(OC)cc2OC)CC1 | inactive
31 | Cc1nnc(SCC2=C(C(=O)O)N3C(=O)C(NC(=O)Cn4nc(C)c(Cl)c4C)C3SC2)s1 (stereo not given) | inactive
32 | CCc1ccc2c(c1)C1(NN=C(c3ccccc3)S1)C(=O)N2 (stereo not given) | inactive
33 | O=C(Nc1ccccc1Cl)O/N=C(/c1ccccc1)c1ccccn1 | inactive
34 | COc1ccc(Cl)cc1C(=O)NNC(=O)c1nc2nc(C)cc(C)n2n1 | inactive
35 | C=CCc1cc(C)ccc1OCCCn1ccnc1 | inactive
36 | C/C(=N\NC(N)=S)c1cccnc1 | inactive
37 | CN1CCN(CCCCOc2ccccc2-c2ccccc2)CC1 | inactive
38 | O=C(NC(=S)Nc1ncccn1)c1ccccc1Br | inactive
39 | CN1CCCc2cc(C#N)c(=O)[nH]c21 | inactive
40 | C=C(C)CNC(=S)N/N=C/c1ccccc1OCC(=O)O | inactive
